rRNA inh HTS: reduced GFP signal of wild-type E. coli, primary screen, bacterial rRNA inhibitor project, GFP/RFP fluorescence, OD600, single point; GFP signal change (wild-type ribosome), % (concentration not given with the values); E. coli WT GFP vs humanized-ribosome RFP mutants, 24 h; stronger effect = lower value; DMSO median 0, no signal -100; 1.6% of 350,000 active;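 active means significant combined selectivity score with lowered wild-type GFP, culture density cut under 30%, mutant RFP and density less affected; inactive means any of these conditions unmet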
CaV13 FRET inh: Primary screen for inhibitors of IQ motif and Ca2+-dependent inactivation inhibitor domain binding in CACNA1D, Förster resonance energy transfer in living cells, …; HEK cells, CFP/YFP FRET ICDI-IQ, plate reader, 10 min; percent FRET-ratio fall versus neutral wells; inhibition, % at 12.3 µM; 0.098% of 340,000 active;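 active means mean replicate inhibition of at least 30% and at least 1% of replicates passing that level; inconclusive means only one of the two criteria is met; inactive means neither criterion is met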;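 further: 0% = median of the neutral control wells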
DENV2 CPE: inhibitors of DENV2 cytopathic effect, primary screen, cell-based, plate reader, single concentration | DENV2-infected cells, cytopathic effect rescue | CPE inhibition, % at 9.99 µM | 1.7% of 350,000 active | AID 651640, 2012; in the data active means CPE inhibition above about 20%, passing the limit was not always enough; inconclusive means no clear call, values can overlap the other calls; tested in BHK-21 cells;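 further: 0% = median of neutral control wells and 100% = median of positive control wells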
ERAP1 HTS inh: human ERAP1 aminopeptidase inhibitors, primary screen, biochemical, single point, plate reader; inhibition, % at 10.7 µM; recombinant ERAP1, Leu-AMC fluorescence, 60 min; AID 652197, 2013; 0.15% of 340,000 active;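 active means mean replicate inhibition of at least 30%, or all replicates individually reaching that 30% level; inactive means mean below 30% and not every replicate reaching it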;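 further: 0% = neutral control wells and 100% = L-leucinethiol positive control wells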
Target sequence (Q9NZ08 whole entry, looked up): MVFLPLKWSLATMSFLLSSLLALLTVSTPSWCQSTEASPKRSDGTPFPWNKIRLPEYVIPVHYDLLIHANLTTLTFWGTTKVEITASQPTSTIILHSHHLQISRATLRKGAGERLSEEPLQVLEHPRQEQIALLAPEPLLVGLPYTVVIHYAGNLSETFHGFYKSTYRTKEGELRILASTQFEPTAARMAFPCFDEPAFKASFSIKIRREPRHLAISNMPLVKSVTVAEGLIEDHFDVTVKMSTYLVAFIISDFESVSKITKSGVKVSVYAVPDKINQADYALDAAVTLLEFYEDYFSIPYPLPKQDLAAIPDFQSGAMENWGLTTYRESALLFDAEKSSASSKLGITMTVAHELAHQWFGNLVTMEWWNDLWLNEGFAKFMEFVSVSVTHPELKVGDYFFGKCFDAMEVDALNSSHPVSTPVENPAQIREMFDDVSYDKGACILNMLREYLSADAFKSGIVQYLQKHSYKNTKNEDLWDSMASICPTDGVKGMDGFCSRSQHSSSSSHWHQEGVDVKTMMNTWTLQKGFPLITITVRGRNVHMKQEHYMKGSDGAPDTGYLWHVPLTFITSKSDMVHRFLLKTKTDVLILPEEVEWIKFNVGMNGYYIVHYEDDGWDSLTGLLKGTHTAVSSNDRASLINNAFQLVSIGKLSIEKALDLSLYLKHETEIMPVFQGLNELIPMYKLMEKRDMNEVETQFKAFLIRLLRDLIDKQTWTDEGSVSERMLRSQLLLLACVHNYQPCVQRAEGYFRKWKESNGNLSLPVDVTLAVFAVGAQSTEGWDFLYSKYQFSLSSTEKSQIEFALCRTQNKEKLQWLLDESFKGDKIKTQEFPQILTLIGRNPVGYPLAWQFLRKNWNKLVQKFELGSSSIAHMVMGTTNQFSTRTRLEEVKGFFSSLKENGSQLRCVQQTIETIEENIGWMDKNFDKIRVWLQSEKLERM
GSIS activator: GLuc luminescence reporter in INS-1E cells, primary screen for activators of glucose-dependent secretion of insulin; INS-1E GLuc reporter insulin secretion, 2-3 h; activation, % at 16.6 µM; 0.61% of 370,000 active;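 active means lowest replicate activation of at least 40%, so every replicate reaches that level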;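 further: 0% = median of neutral control wells and 100% = median of IBMX positive control wells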
PGC1a acetyl inh: inhibitors of PGC1a acetylation signal, primary screen, cell-based, U2OS, AlphaScreen, inhibitor mode; AlphaScreen anti-acetyl-lysine; with virally co-expressed GCN5 acetyltransferase; inhibition, % at 15.6 µM; 0.17% of 350,000 active; AID 651687, 2012;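 active means every replicate shows inhibition of at least 40%; inconclusive means mean inhibition at least 40% but some replicate below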;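 further: 0% = neutral control wells and 100% = positive control wells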
The depositor's hits bear a star; ? = inconclusive; / = no result shown. Shown are actives, neighbours in structure and some others; about 3.2% of the full set was active somewhere.

SMILES | rRNA inh HTS | CaV13 FRET inh | DENV2 CPE | ERAP1 HTS inh | GSIS activator | PGC1a acetyl inh
Cc1cccc(S(=O)(=O)N2C[C@H]3[C@@H](c4ccccc42)[C@@H](CO)N3C(=O)c2ccccc2)c1 | -9 | / | 57* | -2 | 5 | -4
N#Cc1c(N)nc(SCC(=O)OCc2ccccc2)c(C#N)c1-c1ccco1 | / | -4 | / | / | / | 7
CC(C)NC(=O)Nc1cccc2c1O[C@H](CN(C)C(=O)Nc1ccc(F)cc1)[C@H](C)CN([C@@H](C)CO)C2=O | 3 | / | -10 | -2 | 9 | -3
O=C(C[C@H]1CC[C@@H](NC(=O)CN2CCOCC2)[C@H](CO)O1)NCCc1ccncc1 | 4 | / | -2 | 0 | 11 | -9
COCCCNC(=O)Cn1ccc(NC(=O)OCc2ccccc2)nc1=O | 5 | -10 | / | -1 | 5 | 11
COc1ccc2c3c(n(C)c2c1)[C@H](CO)N(Cc1ccc2c(c1)OCO2)CC31CN(C(=O)C2CC2)C1 | -2 | / | -6 | -2 | -17 | -6
Cc1ccc(-c2nc3c(c(SCC(=O)N4CCCC4)n2)COC(C)(C)C3)cc1 | 10 | -4 | 0 | 1 | 44* | 10
C[C@@H]1CN([C@@H](C)CO)C(=O)c2cccc(NC(=O)Nc3ccccc3)c2O[C@@H]1CN(C)S(=O)(=O)c1ccc(Cl)cc1 | -25* | / | 9 | -1 | -8 | -16
CCC(O)(CC)C(=O)N/N=C/c1cc(Br)cc(Br)c1O | -21* | -5 | 11 | -7 | -10 | -2
CCN1CCN(CCC(=O)Nc2cccc(OC)c2)CC1 | / | -5 | / | / | / | -10
Cc1ccccc1NC(=O)CSc1nc2ccccc2c(=O)n1CC1CCCO1 (stereo not given) | 4 | -3 | 1 | -5 | 5 | -7
CN1[C@@H]2c3ccc(-c4ccncc4)c(=O)n3C[C@H]1[C@H](CO)[C@H]2C(=O)N1CCC(Cc2ccccc2)CC1 | -1 | / | 25* | / | 1 | /
Cc1ccc(OCC(=O)NC(=S)Nc2cccc(NC(=O)c3ccccc3)c2)cc1 | / | -6 | / | / | 49* | -1
COC(=O)c1c2oc(c1C(=O)OC)C(=O)N(C)Cc1cn(nn1)C[C@@H](Cc1ccccc1)NC(=O)N[C@H](CO)CC2 | / | / | 0 | 1 | / | 5
CCOC(=O)c1ccc(NC2=CC(=O)CC(c3ccco3)C2)cc1 (stereo not given) | -22* | -4 | 5 | 0 | 10 | 7
Cc1ccc(Nc2nc(N)c([N+](=O)[O-])c(NCCO)n2)cc1 | 24 | -20 | 0 | 0 | 7 | -5
N=C1/C(=C/c2ccc(-c3cccc(C(=O)O)c3)o2)C(=O)N=C2SC=C(c3ccccc3)N12 | -21* | -73 | -4 | 0 | -4 | /
C[C@H]1CN([C@@H](C)CO)C(=O)c2cc(C3=CCCCC3)cnc2O[C@@H]1CN(C)C(=O)Nc1ccc(F)cc1 | -6 | / | -2 | 0 | -16 | -15
CC(C)NC(=O)Nc1ccc2c(c1)C(=O)N([C@@H](C)CO)C[C@@H](C)[C@H](CN(C)C(=O)C1CCCCC1)OCCCC[C@@H](C)O2 | 3 | / | -3 | 2 | 1 | 7
C[C@@H](O)C#Cc1cnc2c(c1)C(=O)N([C@@H](C)CO)C[C@H](C)[C@H](CN(C)CC1CC1)O2 | 6 | / | / | / | 12 | 12
O=C1NC(=O)/C(=C/c2ccc(OS(=O)(=O)c3ccc(F)cc3F)cc2)N1 | -26* | -5 | 8 | 2 | 6 | -13
COc1ccc(CN(C)C[C@H]2OCCCC[C@@H](C)Oc3ccc(NC(=O)Nc4ccccc4)cc3C(=O)N([C@@H](C)CO)C[C@@H]2C)cc1 | 2 | / | -8 | / | -19 | -7
COc1cccc(C#Cc2cnc3c(c2)C(=O)N([C@H](C)CO)C[C@@H](C)[C@H](CN(C)C)O3)c1 | 3 | / | 7 | 3 | -5 | -34
CCCc1cc(=O)oc2c3c(cc(OCC(=O)NCC4CCC(C(=O)O)CC4)c12)OC(C)(C)CC3 (stereo not given) | -39* | / | -4 | 4 | / | 7
CCC(=O)Nc1ccc2c(c1)C(=O)N(C)C[C@@H](OC)[C@@H](C)CN(C(=O)c1cnccn1)[C@@H](C)CO2 | 0 | / | 29* | 1 | 0 | -6
SMILES | rRNA inh HTS | CaV13 FRET inh | DENV2 CPE | ERAP1 HTS inh | GSIS activator | PGC1a acetyl inh
N#CC1=C(N)OC2=C(C(=O)CC(c3ccccc3)C2)C1c1ccoc1 (stereo not given) | / | -5 | / | / | 37 | /
CCN(CC)CCN(C(=O)c1ccc2ccccc2c1)c1nc2ccc(OC)cc2s1 | -19* | -3 | -2 | -3 | -66 | /
C[C@@H]1CN([C@@H](C)CO)C(=O)c2cccc(NC(=O)c3cnccn3)c2O[C@H]1CN(C)Cc1ccc2c(c1)OCO2 | -2 | / | -11 | 0 | -4 | 13
Cc1ccc(C(=O)N/C(=C/c2ccc(Cl)cc2)C(=O)N2CCOCC2)cc1 | -4 | -7 | 0 | 1 | 51* | /
COc1ccc(NC(=O)Nc2ccc3c(c2)C(=O)N([C@H](C)CO)C[C@@H](C)[C@H](CN(C)S(=O)(=O)c2ccccc2)O3)cc1 | -6 | / | -2 | 0 | -2 | -5
CC(=O)N(C)C[C@@H]1Oc2ncc(C#C[C@H](C)O)cc2C(=O)N([C@H](C)CO)C[C@@H]1C | 5 | / | -9 | -3 | 19 | 2
O=S(=O)(c1ccc(F)cc1)c1snnc1-c1ccccc1 | -31 | -5 | -3 | 8 | -8 | /
COc1cc(CC(=O)O)ccc1OCc1ccccc1 | 11 | -14 | -3 | 4 | 3 | -8
CC1=C/C(=N\OS(=O)(=O)c2ccccc2)C(C)=CC1=O | 5 | / | / | 3 | 250 | 60*
CCOc1cc(/C=C2\N=C(C)OC2=O)cc(Br)c1OCC(=O)OC | 10 | -7 | 0 | 0 | 22 | /
CC(OC(=O)Cn1[nH]c(=O)c2ccccc2c1=O)C(=O)Nc1ccc(Cl)cn1 (stereo not given) | 5 | -3 | 14 | -1 | 35 | 10
CO[C@@H]1CN(C)C(=O)c2cc(NC(=O)C3CC3)ccc2OC[C@@H](C)N(CC2CCOCC2)C[C@H]1C | 0 | / | 2 | 3 | 5 | 6
O=C1C(Nc2ccccc2)=C/C(=N/S(=O)(=O)c2cccs2)c2ccccc21 | / | / | / | / | / | 59*
C[C@H]1CN([C@@H](C)CO)S(=O)(=O)c2ccc(-c3ccncc3)cc2O[C@@H]1CN(C)C(=O)c1ccc2c(c1)OCO2 | -7 | / | 26* | 4 | 7 | 12

High-throughput results as filed in PubChem BioAssay.
